High-throughput results deposited in PubChem by National Center for Advancing Translational Sciences (NCATS).
Abeta yeast res: A-beta toxicity reversal in yeast | yeast expressing A-beta42, growth rescue, OD600, 48 h; response scale: 0% DMSO, 100% iron-clioquinol control | Potency, µM (top dose mostly 46.1 µM), actives largely listed as activators | 410,000 tested, 0.063% active | AID 1347071; further: nearly all actives have a fitted effect of over 55% in size
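Yeast growth medium received pinned compounds, then yeast cells expressing toxic A-beta were added; plates incubated at 30 C for 48 hr. Growth read as absorbance at 600 nm, normalized to DMSO and equimolar FeCl3 plus clioquinol controls.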
FUS suppressor: FUS proteinopathy suppression in yeast. S. cerevisiae FUS-expressing, growth rescue, OD600, 24 h. 390,000 tested, 0.24% active. Potency, µM (titrated, usually from 76.6 µM), usual class: activators; further: nearly all actives have a fitted effect of over 55% in size
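Compound concentration series was pinned onto galactose-induced FUS-expressing yeast seeded at OD 0.005. Plates sat 24hr at 30C; absorbance at 600 nm gave growth. DMSO served as background control.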
aSyn yeast inh: inhibitors of alpha-synuclein toxicity in yeast; Potency, µM (titrated, usually from 46.1 µM), most hits filed as activators; Yeast expressing alpha-synuclein, growth rescue, BacTiter-Glo, 24 h; AID 652106; 370,000 tested, 0.14% active; further: nearly all actives have a fitted effect of over 65% in size
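Rescue of yeast growth: cells expressing toxic alpha-synuclein, induced in galactose at OD600 0.02, incubated with compound 24 h at 30 C. ATP luminescence quantified growth; inhibitors of toxicity appear as activators.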
TDP43 rescue: inhibitors of TDP-43 toxicity in yeast; TDP-43 expressing yeast growth rescue, BacTiter-Glo, 24 h; Potency, µM (series often up to 46.1 µM), actives largely listed as activators; 410,000 tested, 1.8% active; AID 652104; further: nearly all actives have a fitted effect of over 50% in size
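Growth rescue of TDP-43-toxic yeast measured as ATP luminescence (BacTiter-Glo). Cells grown to mid-log in raffinose, induced in galactose at OD600=0.02, exposed to compound 24 hr at 30 deg C.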
Mito fusion act: mitochondrial division inhibition or fusion activation; S. cerevisiae fusion-defective mutant growth rescue, CellTiterGlo 48 h; Potency, µM (series often up to 46.1 µM), actives largely listed as activators; 320,000 tested, 0.23% active; AID 485298; further: nearly all actives have a fitted effect of over 45% in size
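Read-out: ATP-based luminescence (CellTiterGlo, 10 min ambient) reporting growth of fusion-defective ts yeast after 48 hours at 37C on glycerol/ethanol YPEG medium in the presence of compound.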
Numbers stand for hits; - = inactive; ? = inconclusive; . = not tested or not shown. Sampled rows, rich in hits. Any-hit rate of the full collection: about 2.2%. The call rests on the fitted dose curve; in most records, active means well fitted curve in the direction sought with a large enough effect; inconclusive means small, poorly fitted or top-dose-only effect, or another doubt; inactive means no such curve, though single readings can be large; an effect the other way counts as inactive or inconclusive.

SMILES	Abeta yeast res	FUS suppressor	aSyn yeast inh	TDP43 rescue	Mito fusion act
COc1ccc2c(C)cc(SCn3nnc4ccccc4c3=O)nc2c1	-	-	3.5µM	-	-
CCCN1C(=O)/C(=C/c2ccc(OCC(=O)OCC)cc2)NC1=S	-	22µM	-	-	-
Cc1ccc(C)c(NC(=O)N2CCN(C(=O)c3nsc4ccccc34)CC2)c1	-	-	.	-	.
Cc1ccc(NC(=O)Nc2nnc(SCC(=O)N3CCCCC3)s2)cc1	-	-	.	-	.
COc1cccc(NC(=O)Cn2c(=O)n(Cc3ccc4c(c3)OCO4)c(=O)c3oc4ccccc4c32)c1	-	-	.	-	.
